The source of these data is PubChem BioAssay (NCATS).

SMILES strings stand for the structures. Inconclusive results are not listed. Entries that show only a call come without a potency. Unmarked numbers belong to inactive results. Active and inactive are the calls of the source. Calls follow the shape of the dose curve; as a rule, active = well fitted cell-killing curve with a large enough effect; inconclusive = small, poorly fitted or top-dose-only effect; inactive = flat fitted curve, though single readings scatter. Bridge positions count the residues as written; N and C are the ends. Square brackets hold non-standard residues; d marks the D form. Side chains are listed from the residue outwards. Peptide text beside a SMILES is read from it. * marks the point of attachment. Phg(4-OMe) = COc1ccc([C@H](N)C(=O)O)cc1; d(aIle) = CC[C@H](C)[C@@H](N)C(=O)O; d(aThr) = C[C@@H](O)[C@@H](N)C(=O)O; NMeF = CN[C@@H](Cc1ccccc1)C(=O)O; Isobutyryl = CC(C)C(=O)*
Potency is read from the fitted curve at half-maximal effect.

The test is described as follows: U-118MG Cancer Cell Toxicity qHTS against the NCATS CANVASS Library (AID 1347351). Particulars: U-118MG viability, CellTiter-Glo luminescence, 72 h; series mostly up to 38.3 µM. In outline:
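Step one: seed 1000 cells per well. Step two: incubate 4 h. Step three: add test compounds in 11 concentrations. Step four: culture 72 h, then add CellTiter-Glo and record luminescence after 15min.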
Background: qHTS replaces the single test concentration by a dilution series.
`CC(C)=CCC[C@]12c3cc4c(cc3CC[C@@]1(C)[C@H](C)CC[C@@H]2O)[nH]c1ccccc14`: the Potency result was “inactive”.

Take `C/C=C/C1C=CC2CC(C)CC(C)C2C1C(=O)CC(=O)NC(CO)C/C=C/CCCCC` (stereo unspecified): the Potency entry is “inactive”.

Take `C=C1CC[C@@H](Br)C(C)(C)[C@]12CC=C(C)C(=O)C2`: the Potency result is “inactive”.

With `C=CC(CCCCC)C1C(=O)NC(=O)C1C(=O)C1C(/C=C/C)C=CC2CC(C(=O)O)CC(C)C21` (stereo unspecified), the Potency was 21.1 µM (active).

On to `COc1cc(/C=C/C(=O)OC[C@@H](Cc2ccc(O)c(OC)c2)[C@@H](COC(=O)/C=C/c2ccc(O)c(OC)c2)Cc2ccc(O)c(OC)c2)ccc1O`, for which the Potency is 10.6 µM (active).

Turning to `C=C[C@@]1(C)CC[C@@H]([C@H](C)C(=O)/C=C/C(C)(C)O)O1`, the Potency result was “inactive”.

Take `C=C1CC[C@@H](O[C@H]2C[C@@](O)([C@H](C)NC(=O)c3[nH]c(C)c(Cl)c3Cl)[C@H](O)[C@@H](C)O2)[C@@H]2C=C[C@H](C)C(/C(O)=C3/C(=O)[C@H](C(C)C)N([C@@H]4O[C@H](C)[C@H](OC(N)=O)[C@H](OC(C)=O)[C@@H]4OC)C3=O)[C@@H]12` (stereo partly specified): the Potency result was “inactive”.

In the case of `CC[C@H](C)[C@H]1NC(=O)[C@@H](NC(=O)C(C)C)[C@@H](C)OC(=O)[C@H](COC(=O)CNC(C)=O)NC(=O)[C@@H]([C@@H](C)O)NC(=O)[C@H](Cc2ccccc2)N(C)C(=O)[C@H](c2ccc(OC)cc2)NC1=O` (Isobutyryl-T[d(aIle)][Phg(4-OMe)][NMeF][d(aThr)]S([Gly-Ac]); ester 1-C), the Potency entry was “inactive”.

On to `C=C(C)CC[C@H](Cc1c(O)cc(O)c2c1O[C@H](c1ccc(O)cc1)CC2=O)C(=C)C`, for which the Potency entry is “inactive”.

Regarding `C[C@]12CC[C@]3(C1)[C@H](CC2=O)C[C@@H](OC(=O)c1ccccc1)[C@H]1[C@](C)(C(=O)O)CCC[C@@]13C`, the Potency entry is “inactive”.

For the molecule `Cc1occ2c1C(=O)c1c(cc(O)c(O)c1O)C2=O`, the Potency was 13.3 µM (active).

Turning to `C=C[C@](Cl)(CBr)CCC=C(C)C`, the Potency result was “inactive”.

As for `CC(=O)O[C@H]1c2ccccc2-c2c3c(cc4c2[C@@H]1N(C(C)=O)CC4)OCO3`, the Potency entry was “inactive”.

On to `C=CC(CCCCC)C1C(=O)NC(=O)C1C(=O)C1C2C(C)CC(C(=O)O)CC2CC1(O)C(=O)/C=C/C` (stereo unspecified), for which the Potency entry is “inactive”.

Turning to `C[C@]12CCC[C@](C)(C(=O)O)[C@@H]1CC[C@@]1(C)c3cocc3CC[C@H]21`, the Potency result was “inactive”.

Consider `COc1cc(C2OCC3C(c4ccc(O)c(OC)c4)OCC23)ccc1O` (stereo unspecified), for which the activity change, negative = cytotoxicity was -4.99% [at 7.64 µM].

Take `COc1cc(O)c(C(=O)[C@@H]2[C@H](CC=C(C)C)C(C)=CC[C@H]2c2ccccc2)c(O)c1`: the Potency is 7.49 µM (active).

As to `C[n+]1cc2cc(C(N)=O)[nH]c3c(=N)c(Cl)c(N)c1c23`, the Potency entry is “inactive”.

`COc1cc2c(c(O)c1O)C(=O)c1c(coc1C)C2=O`: the Potency was 21.1 µM (active).

As for `CCC(=O)N[C@@H](C[C@H](C)C(Cl)(Cl)Cl)C(=O)N1C(=O)C=C(OC)[C@@H]1CC(C)C`, the Potency entry was “inactive”.

As to `O=c1cc(-c2ccc(O)c(O)c2)oc2cc(O[C@@H]3O[C@H](CO)[C@@H](O)[C@H](O)[C@H]3O)cc(O)c12`, the Potency result is “inactive”.

For `C/C1=C/[C@@H](C)[C@H](O)[C@@H](O)/C=C/CC/C=C/C(=O)O[C@@H]1[C@H](C)C(=O)CCCC1CC(=O)NC(=O)C1`, the Potency result was “inactive”.

In the case of `CN1CC[C@]2(c3cccc4c3N[C@H]3N(C)CC[C@@]43[C@]34CCN(C)[C@H]3Nc3ccccc34)c3ccccc3N[C@H]12`, the Potency is 7.49 µM (active).

Turning to `CC(=O)Oc1cc2c(c(OC(C)=O)c1C1CCc3cc(Cl)c(Cl)n31)C(=O)n1c-2cc(Cl)c1Cl` (stereo unspecified), the Potency was 13.3 µM (active).

As for `COc1cc2c(cc1OC)[C@@H](c1ccc3c(c1)OCO3)C(C)C(C)C2=O` (stereo partly specified), the Potency entry was “inactive”.

As for `C/C=C(/C)c1c(Cl)c(O)c(C)c2c1Oc1c(Cl)c(O)c(Cl)c(C)c1C(=O)O2`, the Potency result is “inactive”.

As to `CC(C)C[C@@H]1c2c(O)c(C=O)c(O)c(C=O)c2O[C@]2(C)C=C[C@@H](C(C)C)C[C@H]12`, the Potency result was “inactive”.

On to `C/C=C(/C)c1cc(O)c(C)c2c1Oc1cc(O)cc(C)c1C(=O)O2`, for which the Potency result was “inactive”.

As to `CC(C)[C@]12CC[C@@]3(C)[C@H](C)CC[C@H](O)[C@@]3(CC1)c1cc3c(cc12)[nH]c1ccccc13`, the Potency entry is “inactive”.

For the molecule `C[C@H]1C=C[C@H]2CCCC[C@@H]2[C@H]1C(=O)[C@H]1CC2=C(C(=O)O)CCN2C1=O`, the Potency result was “inactive”.

In the case of `C/C=C(/C)c1c(Cl)c(OC)c(C)c2c1Oc1c(Cl)c(O)c(Cl)c(C)c1C(=O)O2`, the Potency entry is “inactive”.
